{"source": "PubChem BioAssay (NCATS)", "note": "Records with an inconclusive call do not appear. Where a call stands in place of a potency, no number is given. The source made the active and inactive calls. Calls follow the shape of the dose curve; as a rule, active = well fitted inhibition curve with a large enough effect; inconclusive = small, poorly fitted or top-dose-only effect, or effect the other way; inactive = flat fitted curve, though single readings scatter."}
{"molecular_target": "ATP-dependent 6-phosphofructokinase (Trypanosoma brucei brucei) (UniProt O15648)", "sequence (O15648 whole entry, looked up)": "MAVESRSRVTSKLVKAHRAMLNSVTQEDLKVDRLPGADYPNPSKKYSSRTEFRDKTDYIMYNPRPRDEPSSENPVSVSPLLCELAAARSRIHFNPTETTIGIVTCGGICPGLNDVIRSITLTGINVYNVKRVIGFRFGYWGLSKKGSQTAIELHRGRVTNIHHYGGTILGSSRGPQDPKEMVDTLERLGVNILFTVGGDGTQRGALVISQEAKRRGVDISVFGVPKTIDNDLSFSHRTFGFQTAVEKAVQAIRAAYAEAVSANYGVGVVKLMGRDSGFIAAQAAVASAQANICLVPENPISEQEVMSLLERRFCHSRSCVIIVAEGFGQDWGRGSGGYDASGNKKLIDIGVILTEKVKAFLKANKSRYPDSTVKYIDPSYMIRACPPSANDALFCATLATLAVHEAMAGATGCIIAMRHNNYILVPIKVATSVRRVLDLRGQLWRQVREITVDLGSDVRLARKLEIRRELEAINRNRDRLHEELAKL", "test": "qHTS Assay to Find Inhibitors of T. brucei phosphofructokinase: hit validation (AID 492961);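 also: luminescence reports ADP formed as PFK phosphorylates fructose-6-phosphate with ATP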", "conditions": "T. brucei PFK, ADP-Glo luminescence; series mostly up to 51.4 µM", "how_it_was_run": "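Percent activity derived from corrected luminescence, normalized between 0x and 1x enzyme controls, then fitted to concentration-response curves. Conditions: 1.25 nM PFK, 0.1 mM ATP, 0.5 mM F6P, 45 min RT.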"}
{"smiles": "CCOC(=O)c1ccc(C#Cc2ccc3c(c2)C(C)(C)CCS3)nc1", "Potency": "inactive"}
{"smiles": "CCOC(=O)c1ccc(OC(=O)CCCCCN=C(N)N)cc1", "Potency": "inactive"}
{"smiles": "Cn1nnc2c(C(N)=O)ncn2c1=O", "Potency": "inactive"}
{"smiles": "NC(N)=NC(N)=NCCc1ccccc1", "Potency": "inactive"}
{"smiles": "CN1CCN(c2c(F)cc3c(=O)c(C(=O)O)cn4c3c2OCN4C)CC1", "Potency": "inactive"}
{"smiles": "CC(C)(Sc1cc(C(C)(C)C)c(O)c(C(C)(C)C)c1)Sc1cc(C(C)(C)C)c(O)c(C(C)(C)C)c1", "Potency": "inactive"}
{"smiles": "NCCCC(O)(P(=O)(O)O)P(=O)(O)O", "Potency": "inactive"}
{"smiles": "COc1cc2c(Nc3ccc(Br)cc3F)ncnc2cc1OCC1CCN(C)CC1", "Potency": "inactive"}
{"smiles": "Cc1oc(=O)oc1CN1CCN(c2cc3c(cc2F)c(=O)c(C(=O)O)c2n3C(C)S2)CC1", "note": "(stereo not given)", "Potency": "inactive"}
{"smiles": "CC(=O)Oc1ccccc1C(=O)Nc1ncc([N+](=O)[O-])s1", "Potency": "inactive"}
{"smiles": "COC(=O)Nc1nc2ccc(C(=O)c3ccccc3)cc2[nH]1", "Potency": "inactive"}
{"smiles": "NC(=O)N1c2ccccc2CC(=O)c2ccccc21", "Potency": "inactive"}
{"smiles": "S=P(N1CC1)(N1CC1)N1CC1", "Potency": "inactive"}
{"smiles": "CCC(C)(C)c1ccc(CC(C)CN2C[C@@H](C)O[C@@H](C)C2)cc1", "note": "(stereo not given in full)", "Potency": "inactive"}
{"smiles": "COc1cccc(N(C)C(=S)Oc2ccc3c(c2)CCCC3)n1", "Potency": "inactive"}
{"smiles": "CC(C)(C#N)c1cc(Cn2cncn2)cc(C(C)(C)C#N)c1", "Potency": "inactive"}
{"smiles": "CCOCC(O)COc1ccc(NC(=O)CC[S+](C)C)cc1", "note": "(stereo not given)", "Potency": "inactive"}
{"smiles": "CCOc1cc(N)c(Cl)cc1C(=O)NCC1CN(Cc2ccc(F)cc2)CCO1", "note": "(stereo not given)", "Potency": "inactive"}
{"smiles": "COc1cnc(NS(=O)(=O)c2ccc(N)cc2)nc1", "Potency": "inactive"}
{"smiles": "CCn1cc(C(=O)O)c(=O)c2cc(F)c(N3CCN(C)CC3)cc21", "Potency": "inactive"}
{"smiles": "CCN(C)C(=O)Oc1cccc([C@H](C)N(C)C)c1", "Potency": "inactive"}
{"smiles": "O=c1cc(O)c(Cl)c[nH]1", "Potency": "inactive"}
{"smiles": "CCCCOc1ccc(CC(=O)NO)cc1", "Potency": "inactive"}
{"smiles": "CN(C)CCc1c[nH]c2ccc(CS(=O)(=O)N3CCCC3)cc12", "Potency": "inactive"}
{"smiles": "Nc1[nH]c(=O)ncc1F", "Potency": "inactive"}
{"smiles": "CCn1cc(C(=O)O)c(=O)c2cc(F)c(N3CCNCC3)nc21", "Potency": "inactive"}
{"smiles": "C[C@@H](NCCCc1cccc(C(F)(F)F)c1)c1cccc2ccccc12", "Potency": "inactive"}
{"smiles": "CCn1cc(C(=O)O)c(=O)c2cc(F)c(N3CCNCC3)cc21", "Potency": "inactive"}
{"smiles": "CC(C)Cn1cnc2c(N)nc3ccccc3c21", "Potency": "inactive"}
{"smiles": "Nc1ccc(S(=O)(=O)Nc2ccccn2)cc1", "Potency": "inactive"}
